# Values without a mark were called inactive. Inconclusive results are not listed. Entries that show only a call come without a potency. The source made the active and inactive calls. Unless noted, calls follow the shape of the dose curve; as a rule, active = well fitted curve in the direction sought with a large enough effect in the repeat runs; inconclusive = weak or mixed curves; inactive = no such curve, though single readings can be large; an effect the other way counts as inactive or inconclusive.
# Tests used:
# [1] = A CellTox Green Cytotoxicity Assay to monitor cytotoxicity in HepG2 cells - 8 hour (AID 1224890); also: nearly all actives have a fitted effect of over 45% in size
# In short: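 Read-out is fluorescence of a cyanine dye excluded from live cells that stains DNA of dead HepG2 cells, with signal proportional to cytotoxicity. Plates were read at 0, 8, 16, 24, 32 and 40 h after compound addition.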
# [2] = qHTS assay to identify small molecule antagonists of the estrogen receptor alpha (ER-alpha) signaling pathway using the BG1 cell line in the presence of 0.1 nM 17-beta-estradiol - cell viability counter screen (AID 1259241); also: nearly all actives have a fitted effect of over 40% in size
# In short: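 Measures cytotoxicity alongside the ER-alpha antagonist readout: VM7Luc4E2 cells, charcoal-stripped serum, 0.1 nM 17beta-estradiol final, 22 hr compound incubation at 37C, CellTiter-Fluor fluorescence.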
# [3] = qHTS assay to identify small molecule antagonists of the androgen receptor (AR) signaling pathway using the MDA cell line in the presence of 0.5 nM R1881 - cell viability counter screen (AID 1259242); also: nearly all actives have a fitted effect of over 45% in size
# In short: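 Counter screen for cytotoxicity run in the same wells as the AR antagonist reporter screen: MDA-kb2 cells were treated 16 hr with test compounds and 0.5 nM R1881, then live-cell protease activity was measured by fluorescence.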
# [4] = qHTS assay to identify small molecule phospholipidosis (PLD) inducers (AID 1259344; active = well fitted curve in the direction sought with a large enough effect; an effect the other way counts as inactive or inconclusive)
# In short: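 Quantitative HTS in HepG2: compound plus LipidTOX Red dye for 24 h, paraformaldehyde fixation with Hoechst 33342, widefield high-content imaging; amiodarone as positive and DMSO as negative control.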
# [5] = qHTS assay to identify small molecule HDAC inhibitors (AID 1259364); also: top concentration of the series differs between compounds; nearly all actives have a fitted effect of over 45% in size
# In short: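 Luminescence from a cell-permeant luminogenic class I/II HDAC substrate reports endogenous deacetylase activity in intact HCT-116 cells treated with compounds for 2 h.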
# [6] = qHTS assay to identify small molecule HDAC inhibitors - cell viability counter screen (AID 1259365); also: series mostly up to about 92 µM; nearly all actives have a fitted effect of over 50% in size
# In short: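 Following a 2hr exposure of overnight-plated wild-type HCT-116 cells to DMSO-delivered compounds, CellTiter-Glo was added and luminescence recorded after 30min at room temperature.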
# [7] = qHTS assay to identify small molecule agonists of the sonic hedgehog signaling (Shh) pathway - cell viability counter screen (AID 1259366); also: nearly all actives have a fitted effect of over 50% in size
# In short: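 After a 4hr attachment at 37C, NIH/3T3 cells bearing an integrated Gli1-driven luciferase reporter were dosed with compounds. Treatment lasted 24hr, with the final hour including CellTiter-Fluor for a fluorescence viability measurement.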
# [8] = qHTS assay to identify small molecule antagonists of the sonic hedgehog signaling (Shh) pathway - cell viability counter screen (AID 1259367); also: nearly all actives have a fitted effect of over 55% in size
# In short: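 Seed 3T3 Gli1-Luc cells at 2,000 per well; incubate 4 hr; add compound in DMSO, then conditioned medium; incubate at 37C with 5% CO2; add CellTiter-Fluor after 23 hr; read fluorescence 1 hr later.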
# [9] = qHTS assay to identify small molecule agonists of the sonic hedgehog signaling (Shh) pathway (AID 1259368; calls by dose curve;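 also: NIH/3T3-derived 3T3Gli1-Luc cells carrying a stable Gli1-driven firefly luciferase reporter; series mostly up to about 92 µM; nearly all actives have a fitted effect of over 15% in size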)
# In short: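 3T3Gli1-Luc (NIH/3T3 clone, stable Gli1-Luc); 4 hr pre-incubation, then cpd in DMSO 24 hr, 37 C/5% CO2; luciferase reagent 30 min RT; luminescence.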
# [10] = qHTS assay to identify small molecule antagonists of the sonic hedgehog signaling (Shh) pathway (AID 1259369; calls by dose curve; also: nearly all actives have a fitted effect of over 45% in size; also: potency is read from the fitted curve at half-maximal effect)
# In short: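 3T3Gli1-Luc, conditioned-medium-stimulated, 24hr cpd, 37C/5% CO2; Gli1-driven firefly Luc luminescence after 30min RT with luciferase reagent. Cells plated 4hr before cpd.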
# [11] = qHTS assay to identify small molecule agonists of the androgen receptor (AR) signaling pathway in the presence of an antagonist - cell viability counter screen (AID 1259379);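 also: MDA-kb2 human breast cancer cells carrying an MMTV luciferase reporter; series mostly up to about 92 µM; nearly all actives have a fitted effect of over 25% in size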
# In short: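 Cells: MDA-kb2 (MMTV-luc, AR and GR elements), 3,000/well, 5 hr settle. Added: nilutamide 3.0uM final, then compounds (15 conc.). Incubation: 16 hr, 37C, no CO2. Read-out: CellTiter-Fluor, 1 hr, fluorescence.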
# [12] = qHTS assay to identify small molecule agonists of the estrogen receptor beta (ER-beta) signaling pathway - cell viability counter screen (AID 1259380); also: nearly all actives have a fitted effect of over 30% in size; also: potency is read from the fitted curve at half-maximal effect
# In short: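 HEK293T ER-beta-UAS-bla; 2% CS-FBS; 6 hr pre-plate, 16 hr cpd at 37C/5% CO2; LiveBLAzer read first, then CellTiter-Glo 30 min RT, luminescence.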
# [13] = qHTS assay to identify small molecule antagonists of the estrogen receptor beta (ER-beta) signaling pathway - cell viability counter screen (AID 1259382); also: series mostly up to about 92 µM; nearly all actives have a fitted effect of over 55% in size
# In short: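 Cells: ER-beta-UAS-bla HEK293T, 2,000/well, 2% CS-FBS, 6 hr settle. Cpd + E2 (1nM final), 16 hr, 37C/5% CO2. Bla FRET substrate 2 hr RT, then CellTiter-Glo 30 min RT, luminescence.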
# [14] = molecular target: Estrogen receptor (Homo sapiens) (UniProt P03372); assay: qHTS assay to identify small molecule agonists of the estrogen receptor alpha (ER-alpha) signaling pathway in the presence of an antagonist (AID 1259383; calls by dose curve; also: top concentration of the series differs between compounds; nearly all actives have a fitted effect of over 15% in size)
# Estrogen receptor (Homo sapiens), sequence (P03372 whole entry, looked up): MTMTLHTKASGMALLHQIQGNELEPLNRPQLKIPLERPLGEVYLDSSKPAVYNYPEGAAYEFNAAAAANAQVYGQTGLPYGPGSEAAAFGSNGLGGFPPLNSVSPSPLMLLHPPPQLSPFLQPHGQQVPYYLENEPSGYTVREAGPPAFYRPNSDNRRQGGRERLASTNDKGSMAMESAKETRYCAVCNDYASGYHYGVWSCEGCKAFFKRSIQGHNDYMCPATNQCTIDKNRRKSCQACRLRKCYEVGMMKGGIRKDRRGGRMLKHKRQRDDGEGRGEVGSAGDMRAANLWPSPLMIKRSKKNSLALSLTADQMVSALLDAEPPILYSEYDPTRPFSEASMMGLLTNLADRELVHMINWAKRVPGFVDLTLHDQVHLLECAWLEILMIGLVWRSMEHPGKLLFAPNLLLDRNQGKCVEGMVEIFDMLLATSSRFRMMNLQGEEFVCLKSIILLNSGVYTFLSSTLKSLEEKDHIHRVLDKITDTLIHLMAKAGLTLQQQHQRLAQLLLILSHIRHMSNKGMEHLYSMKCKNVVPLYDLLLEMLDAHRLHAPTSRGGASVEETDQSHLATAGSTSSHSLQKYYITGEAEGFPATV
# In short: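 VM7Luc4E2, endog. ER-alpha + 4×ERE-luc; charcoal-stripped FBS, phenol red-free, 5 d; 24hr plating; +10.0nM ICI-182,780 (final); cpds 15 conc, 22hr, 37C/5% CO2; ONE-Glo luminescence.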
# [15] = qHTS assay to identify small molecule agonists or antagonists of the thyroid stimulating hormone receptor (TSHR) signaling pathway - wild type cell line counter screen (AID 1259384; calls by dose curve)
# In short: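 Wild-type Hek293 cells, 800/well, 18 h at 37C, then compound with Ro20-1724 for 30 min RT. cAMP by HTRF (cAMP-d2/anti-cAMP cryptate), 1 h RT, fluorescence read. 15 concentrations, triplicates.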
# [16] = molecular target: Estrogen receptor beta (Homo sapiens) (UniProt Q92731); assay: qHTS assay to identify small molecule agonists of the estrogen receptor beta (ER-beta) signaling pathway (AID 1259377; active = well fitted activation curve with a large enough effect in the signal ratio in the repeat runs, not every such curve was filed as active; the % refers to the signal ratio)
# Estrogen receptor beta (Homo sapiens), sequence (Q92731 whole entry, looked up): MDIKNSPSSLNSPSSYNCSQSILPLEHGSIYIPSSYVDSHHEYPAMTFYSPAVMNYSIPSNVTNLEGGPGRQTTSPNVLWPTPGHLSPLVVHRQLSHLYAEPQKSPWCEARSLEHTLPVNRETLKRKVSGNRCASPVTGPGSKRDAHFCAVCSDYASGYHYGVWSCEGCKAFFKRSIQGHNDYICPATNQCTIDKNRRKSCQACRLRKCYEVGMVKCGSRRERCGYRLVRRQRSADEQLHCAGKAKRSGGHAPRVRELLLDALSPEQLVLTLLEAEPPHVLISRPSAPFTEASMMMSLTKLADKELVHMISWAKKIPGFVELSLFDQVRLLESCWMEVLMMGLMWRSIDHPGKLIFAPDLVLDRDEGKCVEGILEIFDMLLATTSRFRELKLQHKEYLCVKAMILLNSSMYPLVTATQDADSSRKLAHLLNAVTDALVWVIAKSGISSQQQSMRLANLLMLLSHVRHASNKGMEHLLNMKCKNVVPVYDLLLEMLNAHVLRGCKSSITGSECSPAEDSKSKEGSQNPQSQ
# In short: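 In HEK293T cells bearing a UAS-beta-lactamase reporter under ER-beta control, DMSO-delivered compounds were incubated for 16 hr at 37C. Activity was detected as fluorescence 2 hours after LiveBLAzer B/G FRET substrate addition.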
# [17] = molecular target: Estrogen receptor (Homo sapiens) (UniProt P03372); assay: qHTS assay to identify small molecule antagonists of the estrogen receptor alpha (ER-alpha) signaling pathway using the BG1 cell line in the presence of 0.1 nM 17-beta-estradiol (AID 1259244); also: nearly all actives have a fitted effect of over 50% in size
# In short: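 Cells: VM7Luc4E2, endogenous ER-alpha, 4x ERE-luc stable. Pre-culture 5 d, phenol red-free, charcoal-stripped FBS. Plated 24 h, compound + E2 0.1 nM final, 22 h 37C/5% CO2. Readout ONE-Glo luminescence.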
# [18] = molecular target: Estrogen receptor beta (Homo sapiens) (UniProt Q92731); assay: qHTS assay to identify small molecule antagonists of the estrogen receptor beta (ER-beta) signaling pathway (AID 1259378; active = well fitted inhibition curve with a large enough effect in the signal ratio in the repeat runs, not every such curve was filed as active; the % refers to the signal ratio; also: potency is read from the fitted curve at half-maximal effect)
# In short: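 ER-beta-UAS-bla HEK293T cells in 2% charcoal-stripped FBS medium treated with compound plus 1nM final 17-beta-estradiol for 16 hr at 37C. Beta-lactamase reporter read by FRET substrate fluorescence after 2 hours at room temperature.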
Compound,Potency [1],Potency [2],Potency [3],Potency [4],Potency [5],Potency [6],Potency [7],Potency [8],Potency [9],Potency [10],Potency [11],Potency [12],Potency [13],Potency [14],outcome [15],Potency [16],Potency [17],Potency [18],PLD induction [4]
CN1CC(=O)N2[C@H](c3ccc4c(c3)OCO4)c3[nH]c4ccccc4c3C[C@@H]2C1=O,inactive,inactive,inactive,inactive,inactive,inactive,inactive,inactive,inactive,inactive,inactive,inactive,inactive,inactive,inactive,–,–,–,–
CC1CC(OC(=O)C(O)c2ccccc2)CC(C)(C)N1C (stereo not given),inactive,inactive,inactive,inactive,inactive,inactive,inactive,inactive,–,–,inactive,inactive,inactive,–,inactive,inactive,–,–,–
Cc1cc(C)c(N)cc1C,inactive,inactive,inactive,–,inactive,–,inactive,inactive,–,inactive,inactive,inactive,inactive,inactive,inactive,inactive,inactive,–,–
CC=C(Cl)Cl,inactive,inactive,inactive,–,inactive,–,inactive,inactive,inactive,inactive,inactive,inactive,inactive,inactive,inactive,inactive,inactive,inactive,–
CC(C)(C)CC(=O)OCC(=O)[C@@]1(O)CC[C@H]2[C@@H]3CCC4=CC(=O)C=C[C@]4(C)[C@H]3[C@@H](O)C[C@@]21C,inactive,inactive,inactive,–,inactive,inactive,–,inactive,inactive,6.68 µM (active),inactive,8.41 µM (active),–,inactive,inactive,inactive,inactive,26.6 µM (active),–
CCCCC(CC)COP(=O)(O)O (stereo not given),inactive,inactive,inactive,–,inactive,inactive,inactive,inactive,–,inactive,inactive,–,inactive,inactive,inactive,–,inactive,–,–
Oc1cccc(Nc2ccccc2)c1,inactive,inactive,inactive,–,inactive,inactive,–,inactive,inactive,inactive,inactive,inactive,inactive,–,inactive,–,inactive,–,–
Cc1ccccc1N=C(N)Nc1ccccc1C,inactive,inactive,inactive,–,inactive,–,inactive,–,inactive,–,inactive,inactive,inactive,inactive,inactive,–,inactive,–,–
O=C(CCCN1CC=C(n2c(=O)[nH]c3ccccc32)CC1)c1ccc(F)cc1,inactive,inactive,inactive,inactive,inactive,–,inactive,inactive,inactive,inactive,inactive,13.3 µM (active),–,inactive,–,inactive,–,inactive,–
C[C@@]12CCC[C@H]1[C@@H]1CC[C@H]3C[C@@H](O)CC[C@]3(C)[C@H]1CC2,inactive,inactive,inactive,–,inactive,inactive,–,inactive,inactive,23.7 µM (active),inactive,inactive,inactive,–,inactive,–,–,–,17.2% [at 7.66 µM]
CCCCCC[C@@H](O)C/C=C\CCCCCCCC(=O)O,inactive,inactive,inactive,inactive,inactive,inactive,inactive,inactive,–,inactive,inactive,–,–,–,inactive,inactive,–,–,–

# Reference: PubChem BioAssay (Tox21)
